Laboratory results published in PubChem BioAssay.
The source made the active and inactive calls.

Columns and labels:
Albumin (Bos taurus) = Albumin (Bos taurus) (UniProt P02769); assay: bovine serum albumin binders on microarray, profiling panel, artefact control for SMM control protein annotation, biochemical, small-molecule microarray, Alexa647 label, 635/667 nm fluorescence (AID 1118); details: BSA-A647 binding, fluorescence 635 nm, higher = more signal;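 note: score merges 667 nm emission intensity and signal-to-noise per printed compound spot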
[1] = small-molecule microarray binders of probe aXIP, primary screen, biochemical, NeuroSMM set, 635/667 nm fluorescence (AID 1119); details: higher = more signal, called active from +8 up or from −8 down;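 note: probe is the protein aXip251-270 applied at 1 µg/mL to compound-printed slides; binding of probe to printed compounds measured as 667 nm fluorescence plus signal to noise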
[2] = small-molecule binders of probe aNOTCH3, primary screen, biochemical, small-molecule microarray, 635/667 nm fluorescence (AID 1120); details: higher = more signal;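 note: probe is a biotin-tagged antibody raised against NOTCH3 rather than NOTCH3 protein; score merges spot fluorescence near 667 nm with spot signal to noise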
[3] = small-molecule binders of probe aNOTCH2, primary screen, biochemical, small-molecule microarray, 635/667 nm fluorescence (AID 1121); details: higher = more signal;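 note: score merges feature fluorescence read at 667 nm with its signal to noise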
[4] = biological target: Carbonic anhydrase 2 (Homo sapiens) (UniProt P00918); assay: CAII small-molecule binders, profiling panel, biochemical, small-molecule microarray, Alexa647-labelled CAII (AID 1122); details: CAII-A647 binding fluorescence, higher = more signal
[5] = COS7 lysate on small-molecule microarray, probe aHis, 635 nm (AID 1123); details: COS7 cell lysate, fluorescence, higher = more signal;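 note: z-score combines 667nm fluorescence intensity with signal-to-noise per printed compound spot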
[6] = compound binding in COS7 lysate, probe aLAP1, primary screen, cell lysate, small-molecule microarray (AID 1124); details: probe aLAP1, fluorescence, higher = more signal;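 note: lysate comes from COS7 cells expressing LAP1 and is applied at 0.3 µg/mL; score merges spot fluorescence near 667 nm with signal-to-noise over triplicate slides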
Sam68 (KHDRBS1) = assay: Sam68 small-molecule binders, primary screen, biochemical, small-molecule microarray, 635 nm fluorescence (AID 1125); details: small-molecule microarray binding, higher = more signal;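 note: score merges 667 nm channel intensity with signal to noise over triplicate slides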
[7] = tested on: Chordin-like protein 2 (CHRDL2); assay: CHRDL2 small-molecule binders, primary screen, biochemical, small-molecule microarray, 635 nm fluorescence (AID 1126); details: small-molecule microarray binding, fluorescence 635 nm; higher = more signal;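 note: printed compound slides probed with Chrdl2 protein at 4 µg/mL for 1 h at 4 C; score merges 667 nm emission intensity with signal to noise over three replicate slides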
[8] = biological target: Concanavalin-A (Canavalia ensiformis) (UniProt P02866); assay: ConA small-molecule binders, primary screen, artefact control for SMM control protein annotation, biochemical, small-molecule microarray, Alexa647 label, 635 nm (AID 1127); details: ConA-A647 binding fluorescence, higher = more signal;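 note: z combines 667 nm emission intensity with signal-to-noise across three replicate slides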
Sequence of Concanavalin-A (Canavalia ensiformis) (P02866 whole entry, looked up): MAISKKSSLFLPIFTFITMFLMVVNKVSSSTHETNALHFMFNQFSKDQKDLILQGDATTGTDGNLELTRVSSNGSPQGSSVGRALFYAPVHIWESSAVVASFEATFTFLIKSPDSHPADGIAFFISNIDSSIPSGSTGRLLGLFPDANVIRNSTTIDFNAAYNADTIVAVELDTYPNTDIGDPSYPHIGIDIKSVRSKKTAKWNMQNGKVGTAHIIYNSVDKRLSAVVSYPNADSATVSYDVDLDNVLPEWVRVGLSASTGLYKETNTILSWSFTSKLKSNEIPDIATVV

Sequence of Albumin (Bos taurus) (P02769 whole entry, looked up): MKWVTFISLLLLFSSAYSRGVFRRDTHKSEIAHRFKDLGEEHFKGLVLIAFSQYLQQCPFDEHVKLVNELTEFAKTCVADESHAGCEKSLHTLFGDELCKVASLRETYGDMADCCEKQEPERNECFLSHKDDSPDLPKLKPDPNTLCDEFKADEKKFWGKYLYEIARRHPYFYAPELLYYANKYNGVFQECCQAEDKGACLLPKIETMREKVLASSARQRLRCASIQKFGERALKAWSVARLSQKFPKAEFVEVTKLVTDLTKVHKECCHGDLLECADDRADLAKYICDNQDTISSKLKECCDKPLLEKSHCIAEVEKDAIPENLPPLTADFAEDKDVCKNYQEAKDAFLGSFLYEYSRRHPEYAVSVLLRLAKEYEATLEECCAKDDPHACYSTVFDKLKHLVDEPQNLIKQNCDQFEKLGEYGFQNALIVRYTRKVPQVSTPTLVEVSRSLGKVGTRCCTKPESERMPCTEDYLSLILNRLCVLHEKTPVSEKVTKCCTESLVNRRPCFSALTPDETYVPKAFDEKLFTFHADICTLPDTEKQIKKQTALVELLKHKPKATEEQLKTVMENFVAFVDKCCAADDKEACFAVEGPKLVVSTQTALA

Compound	composite z-score (Albumin (Bos taurus))	composite Z-score [1]	composite z-score [2]	composite z-score [3]	composite z-score [4]	composite z-score [5]	composite z-score [6]	composite z-score (Sam68 (KHDRBS1))	composite z-score [7]	composite z-score [8]
NC(=O)[C@@]1(CCS(=O)(=O)c2ccccc2)N=C(c2ccc(OCCCO)cc2)O[C@H]1c1ccccc1	0.737	-0.0775 (inactive)	0.0793	-0.0531	0.801	2.86	0.821	1.2	-1.12	1.14
O=C(NCc1ccccc1)[C@@H]1c2ccccc2C(=O)N(C2CCCCC2)[C@H]1c1ccc(CO)cc1	0.654	0.142 (inactive)	-0.112	-0.286	0.795	0.642	1.78	0.467	-0.475	0.335
CC(C)(C)OC(=O)CC[C@@]1(C(=O)N2CCOCC2)N=C(c2ccc(OCCCO)cc2)O[C@@H]1c1ccccc1N=[N+]=[N-]	0.899	0.817 (inactive)	0.336	-0.0463	0.74	3.35	1.51	1.3	-0.16	1.14
C=CCNC(=O)[C@@H]1[C@H]2C(=O)O[C@H](c3ccccc3)[C@H](c3ccccc3)N2[C@H](c2ccccc2OCCO)[C@@]12C(=O)N(C(=O)OCCOC)c1ccc(C#CCC(C(=O)OC)C(=O)OC)cc12	0.718	1.26 (inactive)	1.41	0.526	0.505	3.05	1.33	1.32	1.49	1.15
CC(C)NC(=O)[C@@H]1c2ccccc2C(=O)N(C2CCCCC2)[C@H]1c1ccc(CO)cc1	-0.338	-0.101 (inactive)	-0.0731	-0.0326	0.336	1.47	-0.0044	0.77	-0.329	0.661
O=C1C2C=CC(C(O)c3cccc4ccccc34)N(n3cnnc3)C2C(=O)N1Cc1ccccc1 (stereo not given)	-0.0146	-0.415 (inactive)	1.28	0.747	0.754	0.434	0.544	-0.131	0.166	0.0912
[N-]=[N+]=Nc1ccccc1[C@@H]1OC(c2ccc(OCCCO)cc2)=N[C@]1(CCS(=O)(=O)c1ccccc1)C(=O)O	0.829	0.834 (inactive)	0.416	-0.0323	0.683	1.61	-0.252	1.31	0.012	1.15
CCOC(=O)C1=C[C@@H](C(C)(C)C)N(S(=O)(=O)c2ccc(C)cc2)[C@H]1c1ccc(Cl)c(Cl)c1	0.867	-0.179 (inactive)	0.163	0.0601	0.497	1.79	1.03	1.3	0.185	1.16
O=C1O[C@H](c2ccccc2)[C@H](c2ccccc2)N2[C@H]1[C@@H](C(=O)N1CCCCCCC1)[C@]1(C(=O)Nc3ccc(C#CC4=CCCCC4)cc31)[C@H]2c1ccc(O)cc1	0.599	10.9 (active)	2.37	1.22	1.1	5.31	1.2	1.35	1.71	1.14
O=C1O[C@@H](c2ccccc2)[C@@H](c2ccccc2)N2[C@@H](c3ccccc3OCCO)[C@]3(C(=O)Nc4ccc(C#CC5(O)CCCCCC5)cc43)[C@@H](C(=O)NC[C@H](O)c3ccccc3)[C@H]12	0.644	1.17 (inactive)	0.638	0.0062	0.244	2.29	0.146	1	-0.134	0.622
[N-]=[N+]=NCc1ccccc1[C@H]1OC(c2ccc(OCCCO)cc2)=N[C@@]1(Cc1ccccc1)C(=O)O	0.179	-0.365 (inactive)	0.102	-0.106	0.63	1.05	-0.289	1.13	-0.469	1.11
C=CC[C@@]1(C(=O)OC)N=C(c2ccc(OCCCO)cc2)O[C@@H]1c1ccccc1CN=[N+]=[N-]	-0.13	-0.169 (inactive)	0.0419	-0.102	0.586	1.48	-0.11	0.38	0.373	0.518
CN(C)CCCN1C(=O)[C@@]2(c3ccc([N+](=O)[O-])cc3)CC(=O)N(C3CCCCC3)[C@@H]2c2ccc(CO)cc21	-0.4	0.0831 (inactive)	-0.0665	-0.0455	-0.622	-0.317	-0.233	-0.395	-0.137	0.209
O=C(CS)NCCCCCNC(=O)[C@H]1C[C@H]2C(=O)N[C@@H](Cc3ccccc3)C(=O)N2[C@H]1c1cccc(OCCO)c1	-1.62	0.482 (inactive)	0.273	-0.0562	0.484	1.75	0.76	1.31	1.43	1.18
CCOC(=O)C1=CC[C@@H](c2cccc(Cl)c2)N(S(=O)(=O)c2ccc(C)cc2)[C@H]1c1ccc(C#N)cc1	1.01	0.272 (inactive)	0.159	0.0747	0.728	2.86	0.668	1.29	-0.0727	1.11
COC(=O)[C@@]1(Cc2ccc(F)cc2)[C@H]2c3cc(C(=O)N(C)C)n(CCc4c[nH]c5ccc(OC)cc45)c3C[C@H]2CN1C(=O)c1ccccc1	0.655	0.0904 (inactive)	0.351	0.317	0.617	2.74	0.606	1.1	-0.705	-0.203
CC(c1ccccc1)C(O)C1C=CC2C(=O)N(Cc3ccccc3)C(=O)C2N1n1cnnc1 (stereo not given)	0.405	0.171 (inactive)	0.178	-0.046	0.415	1.06	-0.0771	0.669	-0.226	0.851
O=C(NCCN1CCOCC1)[C@@H]1c2ccccc2C(=O)N(Cc2cc(F)cc(C(F)(F)F)c2)[C@H]1c1ccc(CO)cc1	-0.265	-0.543 (inactive)	0.49	-0.222	0.724	2.53	-0.062	0.463	-1.55	-0.287
O=C1[C@H]2C=C(Br)[C@H](C[C@@H]2OCCOCCO)[C@@]12CO2	-0.335	-0.0482 (inactive)	-0.105	-0.0418	-0.122	-0.146	0.669	0.421	0.169	0.393
COC(=O)[C@@]1(Cc2ccc(OC)cc2)[C@H]2c3cc(C(=O)N(C)C)n(CCSCCO)c3C[C@H]2CN1C(=O)c1ccccc1	0.905	-0.786 (inactive)	0.182	0.407	0.844	2.4	-0.0747	1.23	-0.186	1.13
COCCOC(=O)N1C(=O)[C@@]2(c3cc(C#Cc4ccc(OC)cc4)ccc31)[C@H](c1ccc(O)cc1)N1[C@H](c3ccccc3)[C@H](c3ccccc3)OC(=O)[C@H]1[C@@H]2C(=O)N1CCN(c2ncccn2)CC1	0.303	-0.321 (inactive)	0.0486	-0.0956	0.395	1.48	0.406	1.2	-0.126	0.657
